Screen size: about 68,000 compounds; about 2,700 (4%) showed an effect of 50% or more. This is one part of a sample in which strong results are shown more often than they occur.

The subject of the assay is Plasmodium berghei. The assay can be described thus: Screen against P. berghei liver stage (PbLuc), transformed with Luciferase, at 2uM. Type of assay: functional, HepG2. The settings on record: tested at 2 uM.
With `O=C(N1CCCC(n2cncn2)C1)C1(c2ccccc2F)CCCC1` (configuration not stated), the INHIBITION is reported as -15.28%.
With `O=C(c1ccno1)N1CCO[C@]2(CCC[C@@H]2COCc2ccncc2)C1`, the INHIBITION is 64.99%.
The same measure for `Nc1ncnc2[nH]c(N3CCCCC3)nc12`: -87.36%; for `Cc1cc(C(C)(O)CNC(=O)c2ccc(Br)o2)c(C)o1` (configuration not stated): 27.32%.
Then `Fc1cccc(CN2CCC(c3n[nH]c4ncccc34)CC2)c1F`, with 12.36%; and `O=C(c1cccs1)N1CCCn2c(nc(CN3CCCC3)cc2=O)C1`, with 13.38%.
The same measure for `CS(=O)(=O)c1cccc(C(N)c2ccccc2)c1` (configuration not stated): 35.65%; for `O=C(Cc1ccc2c(c1)CCC2)N1CCCC(n2cccn2)C1` (configuration not stated): -0.71%; for `CN(C(=O)CC1=CCCCC1)C1CCCN(C2Cc3ccccc3C2)C1` (configuration not stated): -12.75%.
On to `CCN(Cc1ccncc1)C(=O)C1COc2c(cccc2OC)C1` (configuration not stated), for which the INHIBITION was determined as 57.75%.
Then `COc1cccc2c1OCC(NC(=O)NCCc1ccccn1)C2` (configuration not stated), with 40.59%; and `Cc1ccsc1CNC(=O)CC1CN(C(=O)OC(C)(C)C)C1`, with 55.36%; and `O=C(C1CC1)N1CCC2(CCN(Cc3cccc(F)c3)CC2)CC1`, with 27.05%.
The same measure for `COc1ncccc1C(=O)NCCn1cnc(C)cc1=O`: -7.16%; for `CCN1CCO[C@]2(CCC[C@H]2COCc2csc(C)n2)C1`: 32.95%; for `COc1cccc2c1OCC(C(=O)NCCn1nc(C)c(Cl)c1C)C2` (configuration not stated): 24.36%.
Turning to `O=C(CC1CC1)N1CCC2(CC1)C(=O)NCCN2Cc1ccccc1`, the INHIBITION is reported as 52.36%.
The same measure for `O=C(NC1CC1)c1cc(Cl)ccc1-n1cnnn1`: -14%; for `Cc1cccc(Cc2cc(C)nc(C3CCCNC3)c2)c1` (configuration not stated): -27.54%.
Then `O=C(NCC1CCOC1)c1csc(-c2cccc(Cl)c2)n1` (configuration not stated), with 25.74%; and `COc1ccc(NC(=O)Cn2ccc3c(=O)n(C)ccc32)cc1OC`, with 52.61%; and `O=C(NCCNc1ncccn1)N1CCc2ccccc2C1`, with -17.17%.
Then `Cc1cc(C2CCCN2C(=O)Cn2c(C)cc(=O)c3ccccc32)on1` (configuration not stated), with 64.83%.
Take `CCc1nc2n(n1)CC(NCc1cc(OC)c3c(c1)OCO3)CC2` (configuration not stated): the INHIBITION is 40.24%.
Then `Cc1nn(CC(=O)Nc2ccc(F)cc2)c(N)c1C#N`, with 58.12%; and `CCc1c(C(=O)O)nnn1-c1cc(C)cc(C)c1`, with -50.41%.
Take `Cc1cc(C(=O)N2CC[C@@H](O)[C@@H]2Cc2ccccc2)no1`: the INHIBITION is listed as 19.42%.
Regarding `CN(CCNC(=O)c1cnc(-c2ccccc2)nc1)S(C)(=O)=O`, the INHIBITION amounted to -50.8%.
Then `Cn1nccc1C(=O)N1CCC(c2ncc(Cl)cc2S(C)(=O)=O)CC1`, with 76.78%; and `COc1ccc(Cn2cc(C(=O)N(C)Cc3ccn[nH]3)nn2)cc1`, with 20.71%.
The same measure for `Cc1noc(C)c1CN1CC2(CCCCN2c2cncnc2)CC1=O` (configuration not stated): 50.32%.
Then `O=C(COC1CCCCC1)N1CCCC(n2ccnc2)C1` (configuration not stated), with -0.13%.
For `COc1cccc(CN2CCC3(COCc4cnc(N(C)C)nc43)C2)c1` (configuration not stated), the INHIBITION is listed as 23.93%.
Take `O=S(=O)(c1ccc2c(c1)OCCO2)N1CCC(OCc2ccccn2)C1` (configuration not stated): the INHIBITION was -26.14%.
Then `Cc1ccc(C(=O)N2CCN(C)C3(CCC(=O)N(C)CC3)C2)c(F)c1` (configuration not stated), with 18.22%.
In the case of `Cc1nc(-c2ccccc2C)n(CC(=O)NC2CCCC2)n1`, the INHIBITION was determined as 31.57%.
The same measure for `Cc1noc(CCCC(=O)NC(C)c2ccc(Cl)s2)n1` (configuration not stated): 15.4%; for `CC(C)C[C@H](N)COc1cccc(F)c1Oc1ccc(Cl)cc1`: 32.24%.
Then `CCn1c(NCc2cccnc2)nc2c(C)nn(C)c2c1=O`, with 24.79%; and `CNc1cc(C2CN(C(=O)c3cscn3)CCO2)nc(C)n1` (configuration not stated), with 26.69%; and `COc1ccc2c(c1)CN(Cc1nc3c(cnn3C)c(=O)[nH]1)CC2`, with 27.55%.
Then `CCc1ccsc1C(=O)N1CCN(CC(O)CC)CC1` (configuration not stated), with 56.67%; and `O=C(CCc1ccc(Cl)cc1)N[C@@H]1CC[C@@H](O)[C@@H]1O`, with -11.3%.
As for `Cc1noc(C)c1S(=O)(=O)NC(=O)COc1cccc(C(C)C)c1`, the INHIBITION was 42.99%.
The same measure for `COCCCn1cnnc1C(C)NC(=O)c1[nH]c2ccc(C)cc2c1C` (configuration not stated): 23.6%; for `C=C(C)CNC1CCCN(Cc2noc(C3CC3)n2)C1` (configuration not stated): -36.58%; for `Cc1cc(-c2cnc(C)nc2CN(C)C(=O)c2ccccn2)on1`: -0.54%.
As for `O=C(NCCCO)c1cc(-c2cc[nH]n2)n2ccccc12`, the INHIBITION is reported as -50.4%.
The same measure for `Cc1ccc(N2CCCC(N(C)c3ncnc4c3CCC4)C2)nn1` (configuration not stated): -28.33%; for `O=c1oc(-c2cccs2)nn1CC(O)c1ccccc1` (configuration not stated): 60.95%; for `CC(Cn1cccn1)NCc1nc(-c2ccc3c(c2)OCO3)no1` (configuration not stated): -35.26%.
Then `CCOc1nc2cccnc2n(CC(=O)NCCOC)c1=O`, with 74.49%; and `Cc1ncnc2c1CCN(Cc1ccc3c(c1)OCO3)CC2`, with -39.9%.
As to `CC(C)N1CCC(CNCc2c[nH]nc2C(C)(C)C)C1` (configuration not stated), the INHIBITION came to 66.97%.
Take `O=C(Cc1ccccn1)N1CCN(CC2CC2)c2ncccc2C1`: the INHIBITION is reported as 16.87%.
Regarding `Cc1nc[nH]c1CN(Cc1ccc(F)cc1)C1CC(C)(C)NC(C)(C)C1`, the INHIBITION is -24.35%.
For `CNC(=O)[C@@H](C1CC1)N1CCC[C@H]1C(=O)NCC(C)C`, the INHIBITION was 40.28%.
Then `Cc1ncc(CN(C)C(=O)Nc2cccc(C(=O)N3CCOCC3)c2)s1`, with 15.68%; and `O=C(CCn1cccn1)NCCOc1cccc(Cl)c1`, with 8.78%; and `Cc1noc(C)c1-c1cncc(CC2CCN(C(=O)c3cc[nH]n3)C2)n1` (configuration not stated), with 61.16%.
Turning to `CC(=O)N1CCC(Cc2nccnc2-c2c(C)n[nH]c2C)C1` (configuration not stated), the INHIBITION is reported as 26.14%.
The same measure for `CCN1CCOCC2(CCCN(C(=O)c3conc3C)C2)C1` (configuration not stated): 16.67%; for `CC(C)n1ccnc1CN1CCOC(CC2CCCCC2)C1` (configuration not stated): 63.23%; for `Cc1ccccc1-c1cncc(C2CCN(Cc3cnn(C)c3)CC2)n1`: 18.22%.
The same measure for `COCc1cccc(CNC(=O)c2c(C)noc2C(C)C)c1`: 49.9%; for `COc1cc2c(cc1-c1nc3c(cnn3C(C)C)[nH]1)OCO2`: 60.13%; for `CCc1c(C)nc2ccccc2c1N1CCC(C(=O)NC)CC1`: 5.28%.
Regarding `COC(=O)c1sccc1NC(=O)C1CCCN1C(=O)c1ccco1` (configuration not stated), the INHIBITION was -16.52%.
In the case of `O=C(NCC1(c2ccc(F)cc2)CCCC1)N1CCOC(CO)C1` (configuration not stated), the INHIBITION is listed as 12.41%.
The same measure for `CN(C)C(=O)C1CCC2(CCNCC2)C1` (configuration not stated): 26.55%; for `Cc1cccc(-n2ncc3c2CCCC3NCC(C)(C)CO)c1C` (configuration not stated): 45.82%; for `CCn1cncc1CNc1ccc(-c2nc(CC(C)C)no2)cn1`: -15.11%.
The same measure for `CNC(=O)CN1CC[C@H]2CN(C(=O)c3ccc(C)cc3)C[C@H]2C1`: 51.94%; for `Cc1cnn(CCNCc2nc(-c3ccccn3)no2)c1`: 13.36%; for `CN(CCOc1cccc(F)c1)Cc1nc2c(cnn2C)c(=O)[nH]1`: 47.87%.
The same measure for `O=C(Cc1c(F)cccc1F)N1CCN(CC(=O)N2CCCC2)CC1`: 57.95%; for `COC(=O)CNC(=O)C12CCC(=O)N1c1cc(Cl)ccc1S2` (configuration not stated): 48.21%; for `CCCN(Cc1cccc(OCCO)c1)Cc1ccccc1OC`: -135.42%.
In the case of `CN(C)CCNC(=O)CC1CCN(c2cccnn2)CC1`, the INHIBITION is -36.94%.
Consider `O=c1[nH]c(N2CCCCC2)nc2c1CCN(Cc1cccnc1)C2`, for which the INHIBITION is given as 43.23%.
Regarding `COc1cccc(C2CC(=O)Nc3c2c(=O)n(C)c2ncnn32)c1` (configuration not stated), the INHIBITION is reported as 15.49%.
Then `COCC(=O)N1CCC(c2nccn2CC2CC2)CC1`, with -34.68%; and `Cc1cc(CN2CCC(CNC(=O)CN3CCCCCC3)C2)[nH]n1` (configuration not stated), with 63.17%.
The same measure for `c1ccc(-c2cccc(N3CCC(NCCc4cscn4)CC3)c2)cc1`: -8.16%.
Turning to `CCc1c(C)nc(N)nc1NCCSCc1[nH]cnc1C`, the INHIBITION came out at 29.98%.
The same measure for `C=C(C)COc1ccccc1C(=O)N(C)C(C)c1c(C)n[nH]c1C` (configuration not stated): 29.81%; for `CS(=O)(=O)Cc1ccc(CNc2ncc(C#N)cc2Cl)cc1`: -35.5%; for `CC(C)CN1CCC(c2nnc(CN3CCCC3)n2C2CC2)CC1`: 8.03%.
The same measure for `CCc1ccc(C2CCCCCN2C(=O)CNC(=O)C2CC2)o1` (configuration not stated): -1.21%; for `CC(C)C(=O)N1CCCC1C(=O)Nc1ccc(F)c(F)c1` (configuration not stated): 55.29%.
The same measure for `CCc1nc2ccccc2c(=O)n1CC1(O)CCN(C(=O)C2CC2)CC1`: 29.89%; for `CS(=O)(=O)NCCCNC(=O)c1cccnc1O`: -55.03%; for `COC(=O)c1cnc(/C=C/c2ccc(C(=O)O)cc2)s1`: 23.45%.
With `CNS(=O)(=O)c1ccc(C(=O)NCCNc2ncccn2)cc1`, the INHIBITION was -75.02%.
The same measure for `Cc1cc(CNCC2(O)CCOCC2)ccc1Br`: -6.29%; for `CCOc1ccccc1CCNC(=O)NCC(O)c1ccsc1` (configuration not stated): 53.63%; for `Fc1cccc2ncnc(NCCCc3ccncc3)c12`: 54.3%.
Consider `COc1ncccc1-c1nc(-c2ccccn2)nn1C1CCS(=O)(=O)C1` (configuration not stated), for which the INHIBITION was 19.12%.
Then `Cc1noc(C)c1CNc1ccc2nc(C3CC3)sc2c1`, with 25.21%; and `Cc1noc(C)c1CN1CCc2ncc(CN(C)C)n2CC1`, with 1.48%.
Then `Cc1ccc(OCC(=O)NS(=O)(=O)c2c(C)noc2C)cc1C`, with 57.33%; and `CC(NC(=O)CCCc1nc(C(C)(C)C)no1)c1nnc2n1CCC2` (configuration not stated), with 19.04%.

Values taken from ChEMBL document CHEMBL4513216, “Probing the Open Global Health Chemical Diversity Library for Multistage-Active Starting Points for Next-Generation Antimalarials” (ACS Infect Dis, 2020).
